High-throughput results as filed in PubChem BioAssay.
Sampled rows, rich in hits. Any-hit rate of the full collection: about 19%.
HT1080 IDH1KD tx: qHTS for induction of synthetic lethality in tumor cells producing 2HG: qHTS for the HT-1080-IDH1KD cell line; Potency, µM (titrated, usually from 46.1 µM), without a hit: top-dose activity, negative = toxicity, usual class: cytotoxic; 360,000 compounds, 2% hits; AID 686971, 2013; HT-1080 IDH1 knockdown viability, ATP luminescence, 48 h;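 also: 0% = DMSO wells and -100% = cell-free medium wells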
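Assay cells: HT-1080 with IDH1 knockdown, 750 per well, RPMI/5% FBS. Exposure: 48 h at 37 °C following 2 h pre-incubation. Read: CellTiter-Glo luminescence; fitted concentration-response, curve class assigned.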
KB-V1 MDR tox: qHTS assay for MDR1-selective chemotherapeutics: Primary screen using the drug-selected MDR subline cells KB-V1; KB-V1 MDR cells viability, CellTiter-Glo, 72 h; Potency, µM (titrated, usually from 46.1 µM), actives largely listed as cytotoxic; 400,000 compounds, 3.4% hits; also: nearly all actives have a fitted effect of over 60% in size
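Cells of the MDR subline KB-V1 are plated, dosed with compound at multiple concentrations, and incubated 72 h at 37 degrees C; CellTiter-Glo is then added and luminescence read after 10 min.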
TDP1 cell noCPT: qHTS for Inhibitors of human tyrosyl-DNA phosphodiesterase 1 (TDP1): qHTS in cells in absence of CPT; DT40 Tdp1-/- hTDP1 cells, no CPT, ATP luminescence, 48 h; Potency, µM (highest dose often 46.2 µM), without a hit: at the top dose activity change, negative = growth inhibition, most hits filed as inhibitors; 420,000 compounds, 15% hits; AID 686978, 2013; also: nearly all actives have a fitted effect of over 55% in size
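DT40 Tdp1-/-;hTDP1 cells, no CPT (DMSO vehicle only), 400 cells/well; compounds pin-transferred; ≥48 hr, 37 °C; CellTiter-Glo 30 min RT dark, luminescence read.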
KB-3-1 cytotox: qHTS assay for MDR1-selective chemotherapeutics: Primary screen using the parental adenocarcinoma cell KB-3-1; KB-3-1 viability, CellTiter-Glo ATP luminescence, 72 h; Potency, µM (series often up to 46.1 µM), hits mostly cytotoxic; 400,000 compounds, 1.4% hits; AID 1347075, 2019; also: nearly all actives have a fitted effect of over 60% in size
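Screening of KB-3-1 cells (DMEM, 10% FBS, phenol-red free) ran from lowest to highest compound concentration; after 72 h at 37 °C viability was read luminescently and curves fitted.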
HT1080NT lethal: qHTS for induction of synthetic lethality in tumor cells producing 2HG: qHTS for the HT-1080-NT fibrosarcoma cell line | Potency, µM (doses to about 46.1 µM), for the others: at the top dose activity, negative = less viability, hits mostly cytotoxic | HT-1080-NT fibrosarcoma viability, CellTiter-Glo ATP luminescence, 48 h | 360,000 compounds, 1.6% hits;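 also: NT is the 2HG producing partner of a matched IDH1 knockdown line; 0% = DMSO-treated cells and -100% = media-only wells without cells; nearly all actives have a fitted effect of over 55% in size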
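Viability of the 2HG-overproducing fibrosarcoma line after 48 hours of compound exposure at 37 degrees C was determined by luminescence with CellTiter-Glo, and concentration-effect curves were then fitted and categorized.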
TDP1 cell CPT: qHTS for Inhibitors of human tyrosyl-DNA phosphodiesterase 1 (TDP1): qHTS in cells in presence of CPT | chicken DT40 Tdp1-/-;hTDP1 cells + 20 nM CPT, ATP luminescence, 48 h | Potency, µM (series often up to 46.2 µM), for inactives: at the top dose activity change, negative = growth inhibition, hits mostly inhibitors | 420,000 compounds, 12% hits | AID 686979, 2013; also: nearly all actives have a fitted effect of over 55% in size
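Chicken DT40 Tdp1-/- cells complemented with human TDP1, 400 cells/well, exposed to compounds plus 20 nM camptothecin for at least 48 h at 37 C; viability read as ATP content by CellTiter-Glo luminescence.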
* hit, by the source's call; i = inactive; u = inconclusive; x = no result shown; [ ] = another dose, or the depositor's remark. Calls follow the shape of the dose curve; as a rule, active = well fitted curve in the direction sought with a large enough effect; inconclusive = small, poorly fitted or top-dose-only effect, or another doubt; inactive = no such curve, though single readings can be large; an effect the other way counts as inactive or inconclusive. Unless noted, % is scaled to controls: 0 for no effect and ±100 for the full control effect; potency is read from the fitted curve at half-maximal effect.

SMILES	HT1080 IDH1KD tx	KB-V1 MDR tox	TDP1 cell noCPT	KB-3-1 cytotox	HT1080NT lethal	TDP1 cell CPT
CC(C)=CCc1c(O)ccc2c1OC(c1ccc(O)c(O)c1)CC2=O (centres undefined)	-2.6%	i	13µM*	i	-3.2%	10.3µM*
Cc1ccc(C(=O)COC(=O)CNC(=O)c2ccco2)cc1	1.6%	i	1.4%	i	0.7%	-13.3%
Cc1ccc(-c2nnc(SCC(=O)N(C)C)nc2-c2ccc(C)cc2)cc1	-1.5%	u	23.1µM*	i	3.2%	u
COc1ccc(-c2c[n+]3c(n2-c2c(C)n(C)n(-c4ccccc4)c2=O)CCCCC3)cc1	27.6%	u	u	i	6.5%	-13.6%
Cc1ccccc1-c1cc2nc(NCc3ccncc3)n(C)c(=O)c2s1	-18.2%	i	u	i	-25.5%	u
Cc1ccc(-c2cn3cccnc3n2)cc1NC(=O)C(C)(C)Oc1ccc(Cl)cc1	x	x	18.4µM*	x	x	u
Oc1ccc(-c2nc3ccccc3s2)c(O)c1	u	u	-3.3%	i	-1.1%	3.7%
COC(=O)c1cccc(NC(=O)c2nn(C)c(=O)c3ccccc23)c1	17.5%	i	8.2µM*	i	-1.5%	23.1µM*
O=C(C[C@@H]1C/C=C/CC[C@H](Cc2ccc(F)cc2)C(=O)OC[C@@H](Cc2ccccc2)NC1=O)N[C@H](CO)Cc1ccccc1	u	i	u	u	u	u
COc1ccc(CNc2ncc(-c3ccccc3)n2C)cc1	-3.2%	i	u	i	-7.3%	-26.1%
CN(CCc1cnn(C)c1)Cc1nc(CC2CC2)no1	13.1%	i	-18.4%	i	-1.0%	-7.0%
C[C@H](NC(=O)c1nc[nH]c1C(=O)N1CCN(c2ccccc2)CC1)c1ccccc1	19.1%	i	-2.5%	i	13.6%	-4.8%
O=C(NCc1ccc2c(c1)OCO2)c1ccco1	1.2%	i	19.3%	i	5.8%	-6.1%
C/C(=C\c1cc2ccccc2o1)C1Nc2cccc3cccc(c23)N1	x	i	x	i	x	x
CCOc1ccc(C2c3[nH]c4ccccc4c3CCN2C(=O)Cc2cccc(OCC)c2OCC)cc1 (centres undefined)	x	i	u	i	x	u
CCc1nnc(NC(=O)C2CCCN(C(=O)c3ccc(Cl)cc3)C2)s1 (centres undefined)	-13.5%	i	u	i	-2.6%	u
O=C(C[C@H]1C=C[C@H](NC(=O)Nc2ccccc2F)[C@@H](CO)O1)NCc1ccc(-c2ccccc2)cc1	15.9%	i	-22.9%	i	-1.1%	-13.8%
CCOc1cc(C)c(S(=O)(=O)Nc2ccc(F)cc2)cc1C	u	i	15.8µM*	i	u	15.8µM*
N#Cc1c(-c2ccccc2)cc(-c2ccccc2)nc1SCC(=O)Nc1ccc(Cl)cc1	x	i	-19.6%	i	x	-2.1%
O=C(NCc1ccc(Cl)c(Cl)c1)c1ccco1	-2.2%	i	u	i	-14.1%	-12.6%
COc1ccc(O)c(C(=O)N2CCC3(CC2)c2ccccc2[C@@H](NC(=O)c2ccccn2)[C@@H]3OC)c1	x	x	-26.7%	x	x	1.9%[9.04 µM]
COc1ccc(CN2CCCN(S(=O)(=O)c3ccc(Br)cc3)CC2)cc1	-10.8%	i	18.4µM*	i	-12.3%	u
COc1ccc(Cl)cc1NC(=O)CN(C)C(=O)C1COc2ccccc2O1 (centres undefined)	-3.9%	16.4µM*	-24.2%	i	-9.0%	-16.2%
O=C(c1ccc(COc2ccc(Br)cc2)o1)N1N=C(C(F)F)CC1(O)C(F)F (centres undefined)	20.6µM*	i	u	i	u	u
CCCCCCCCCC[n+]1ccc(/C=C/c2c(C)[nH]c3ccccc23)c2ccccc21	x	u	1µM*	5.8µM*	x	0.794µM*
SMILES	HT1080 IDH1KD tx	KB-V1 MDR tox	TDP1 cell noCPT	KB-3-1 cytotox	HT1080NT lethal	TDP1 cell CPT
Cc1cc(C)cc(N(CCC#N)C(=O)CSc2ncnc3sccc23)c1	0.4%	u	u	i	-2.4%	u
CN(C(=O)c1ccc(NC(=O)C2CCN(C(=O)OC(C)(C)C)CC2)cc1)C1CCC1	8.2%	i	18.4µM*	i	-0.3%	18.4µM*
COc1cccc(C(=O)N2c3ccc(C)cc3C(C)(c3ccccc3)CC2(C)C)c1 (centres undefined)	x	x	23.1µM*	x	x	u
CCOC(=O)N1CCN(C(=O)C(NC(=O)c2ccc(C(C)(C)C)cc2)C(C)C)CC1 (centres undefined)	-8.3%	i	2.31µM*	i	-2.8%	8.2µM*
O=C(CCS(=O)(=O)Cc1ccccc1F)N1CCc2ccccc2C1	9.2%	i	16.4µM*	i	5.6%	23.1µM*
CCOC(=O)c1c(NC(=O)C2c3ccccc3Oc3ccccc32)sc(C(N)=O)c1C	-6.8%	i	u	i	0.6%	u
O=C(NC1CCC(=O)N(CCSc2ccccc2)CC1)OCc1ccccc1 (centres undefined)	-4.1%	u	15.8µM*	i	1.2%	u
CCc1ccc(CNC(=O)CCCn2ccc3cc(S(=O)(=O)N4CCCC4)ccc32)cc1	x	u	4.11µM*	5.8µM*	x	4.61µM*
Cc1onc(-c2ccccc2Cl)c1C(=O)Nc1ccccc1N1CCOCC1	-13.3%	i	u	i	-0.4%	u
COc1ccc(OC)c(C2=NNC(=NCc3ccc4c(c3)OCO4)SC2)c1	-25.7%	i	u	i	-3.8%	u
CCN(CC)CCCNc1ncnc2ccccc12	-5.5%	i	0.6%	i	0.9%	4.9%
COC(=O)c1c(NC(=O)c2cccc(N3C(=O)CCC3=O)c2)sc2c1CCN(C(C)=O)C2	9.6%	i	-10.2%	i	20.1%	4.7%
O=C(NCCCN1CCCCC1)c1[nH]c2ccccc2c1Sc1ccc(Cl)cc1	x	i	20.6µM*	i	x	20.6µM*
CC1CCN(CC[S-])CC1.O.O.[Cl][Pt]	x	u	1.58µM*	13µM*	x	1.26µM*
COc1ccc(CN2C(=O)CCC2(C)C(=O)NC2CCCCCC2)cc1 (centres undefined)	6.7%	14.6µM*	3.2%	i	1.2%	3.8%
